Several values for one entry are separate records, joined by “and”; a condition that tells them apart may be missing. Equal values may be shown once. Hit rate of the full screen: of about 420,000 compounds, about 64,000 (15%) were called active. Roughly 27% stayed inconclusive and do not appear here. The call rests on the fitted dose curve; in most records, active means well fitted inhibition curve with a large enough effect; inconclusive means small, poorly fitted or top-dose-only effect; inactive means flat fitted curve, though single readings scatter. Not all results are given here. Where a call stands in place of a potency, no number is given.
Experiment: qHTS for Inhibitors of human tyrosyl-DNA phosphodiesterase 1 (TDP1): qHTS in cells in absence of CPT; further: nearly all actives have a fitted effect of over 55% in size
Details: DT40 Tdp1-/- hTDP1 cells, no CPT, ATP luminescence, 48 h; activity change, negative = growth inhibition: at 46.2 µM (top of the series)
Method in brief: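 Luminescent ATP content (CellTiter-Glo) served as the growth readout. Knockout chicken DT40 cells expressing human TDP1 were exposed to compounds without camptothecin for a minimum 48 hr at 37 °C.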
For O=C(NC1(C(F)(F)F)NC(=O)N(Cc2cccnc2)C1=O)c1ccccc1Cl (stereo not drawn), the Potency was “inactive”. For Nc1ncnc2c1ncn2[C@@H]1O[C@H](C(=O)N2CCCN(Cc3ccccc3F)CC2)[C@@H](O)[C@H]1O, the Potency was “inactive”. For O=C(CSc1nncs1)NC1CCCc2ccccc21 (stereo not drawn), the Potency was “inactive”. In the case of Oc1ccc(Br)cc1C1C=C(c2ccc3c(c2)OCO3)NC(c2ccc(Cl)cc2)N1 (stereo not drawn), the Potency is reported as 5.01 µM (active). For O=Cc1cn(-c2ccccc2)nc1-c1ccccn1, the Potency was “inactive”. With COC(=O)[C@H](Cc1ccccc1)NC(=O)Nc1ccc(OC)cc1 the Potency was “inactive”. In the case of O=C(COc1ccc(Cl)cc1)N(Cc1ccco1)Cc1ccco1, the Potency is reported as 20.6 µM (active). In the case of COCCn1c(C)cc(C(=O)CSc2nc3ccccc3c(=O)n2C(C)COC)c1C (stereo not drawn), the Potency is reported as 9.2 µM (active). For CCOC(=O)c1c(NC(=S)Nc2ccccc2C)sc2c1CCC2, the Potency was “inactive”. In the case of O=S(=O)(Cc1cc(Cl)nc(-c2cccnc2)n1)c1ccccc1, the Potency is reported as “inactive”. For Cc1nn2cc(-c3ccc(Cl)cc3)cnc2c1Br, the Potency was “inactive”. In the case of Cc1nn(C(C)C(=O)NCCc2ccccc2)c(=O)c2c1sc1ccccc12 (stereo not drawn), the Potency is reported as 16.4 µM (active). With CCOC(=O)C1=NNC2(c3ccc(Cl)cc3)C(=O)N(c3cc(C)cc(C)c3)C(=O)C12 (stereo not drawn) the Potency was “inactive”. In the case of Cc1ccc(C2=CSC3=NS(=O)(=O)CCN23)cc1C, the Potency is reported as “inactive”. With O=C(Nc1nnc([C@H]2C[C@H](O)[C@@H](CO)O2)s1)c1cccc(Cl)c1 the Potency was “inactive”. For CCNC(=S)NNC(=O)c1ccc2ncccc2c1, the Potency was “inactive”. For O=C1CC(Cc2ccc(Cl)cc2)C(=O)N1c1cc(Cl)ccn1 (stereo not drawn), the Potency was “inactive”. In the case of CCN1C(=O)C(CC(=O)Nc2cc(C)ccc2C)SC1=Nc1ccc(S(N)(=O)=O)cc1 (stereo not drawn), the Potency is reported as “inactive”. For Cn1nc(C(C)(C)C)c([N+](=O)[O-])c1C(N)=O, the Potency was “inactive”. With CCC1CCCCN1CCNC(=O)c1[nH]c(C)c(C(C)=O)c1C (stereo not drawn) the Potency was “inactive”. In the case of Cc1nnc(SCC(=O)Nc2ncc3c(n2)CC(C)(C)CC3=O)s1, the Potency is reported as “inactive”. In the case of CCN(CC(=O)Nc1c(F)cccc1F)C(=O)CN1c2cccc3cccc(c23)S1(=O)=O, the Potency is reported as “inactive”. For CCc1nc2c(OCc3ccc(C(F)(F)F)cc3)cccn2c1N(C)C(=O)CC(C)C, the Potency was 20.6 µM (active). For CCCCn1c(SCC(=O)N2CCOCC2)nc2c1c(=O)n(C)c(=O)n2C, the Potency was “inactive”. In the case of Cc1ccccc1-c1nnn(CC(=O)c2ccc(S(=O)(=O)N3CCCC3)cc2)n1, the Potency is reported as “inactive”. With Cc1c(NC(=S)NC(=O)CCc2ccccc2)c(=O)n(-c2ccccc2)n1C the Potency was “inactive”. With CCC(=O)Nc1nc2ccccc2n1Cc1ccccc1C the Potency was 14.6 µM (active). For COCCNC(=O)c1cc(-c2cccc(Cl)c2)on1, the Potency was “inactive”. With CSCC[C@H](NC(=O)CCCn1nnc2ccccc2c1=O)C(=O)O the Potency was “inactive”. For O=C(CSc1c2c(nc3ccc(Cl)cc13)CCCC2)NCc1ccco1, the Potency was 18.4 µM (active). For Cc1ccc(S(=O)(=O)N(C)C)cc1NC(=O)C1Cc2ccccc2CN1C(=O)c1ccco1 (stereo not drawn), the Potency was “inactive”. With Cc1ccc(-n2nc(-c3ccco3)cc2C(=O)NCc2cccnc2)cc1 the Potency was 18.4 µM (active). With C[C@H]1CN([C@@H](C)CO)C(=O)CCCn2nncc2CO[C@@H]1CN(C)Cc1ccc(Oc2ccccc2)cc1 the Potency was 18.4 µM (active). In the case of CC1CCC(NC(=O)CNC(=O)c2ccc3ccccc3c2)CC1 (stereo not drawn), the Potency is reported as “inactive”. For O=C(CN1CCOc2ccccc21)N1CCC(Cc2ccccc2)CC1, the Potency was 11.6 µM (active). With C=CCNC(=S)N/N=C/c1ccc(C)s1 the Potency was 7.31 µM (active). In the case of O=C(NCCC1CCCCN1S(=O)(=O)c1ccc(F)cc1)C(=O)NC1CC1 (stereo not drawn), the Potency is reported as “inactive”. In the case of Cc1cccc(C)c1NC(=O)CNC(=O)Cc1ccc(Br)cc1, the Potency is reported as “inactive”. In the case of COc1ccc(-n2c(=O)c(C)nc3cnc(N4CCOCC4)nc32)cc1, the Potency is reported as “inactive”. With CCC(CC)C(=O)N1CCN(c2cccc(C)c2C)CC1 the Potency was 11.6 µM (active). With CN(CC(=O)Nc1ccc(F)cc1)CC(=O)N1CCCCC1 the Potency was “inactive”. With Nc1nc(SCCOc2ccccc2)n[nH]1 the Potency was “inactive”. With Cc1nn(CC(=O)NCc2ccccn2)c(C)c1[N+](=O)[O-] the Potency was “inactive”. For COc1ccc(OC)c(C(=O)c2ccc(Cl)cc2)c1, the Potency was “inactive”. With CCCNC(=O)C1(C)CCN(C(=O)c2ccc(F)cc2Cl)C1 (stereo not drawn) the Potency was “inactive”. In the case of CCOc1cc(CNCc2ccccn2)ccc1OCC(=O)NC(C)(C)C, the Potency is reported as “inactive”. With COc1ccc(C2CC(=O)Oc3ccc(C(C)(C)C)cc32)cc1 (stereo not drawn) the Potency was “inactive”. In the case of O=C(Nc1nncs1)c1cccc(S(=O)(=O)N2CCCCC2)c1, the Potency is reported as “inactive”. In the case of CN(C(=O)CSc1nnc(C2CC2)n1C)C1CCCc2ccccc21 (stereo not drawn), the Potency is reported as “inactive”. In the case of CCc1ccc2c(c1)cc(CN(C(=S)Nc1ccccc1Cl)C1CC1)c1nnnn12, the Potency is reported as “inactive”. With O=C(Oc1ccc(Br)cc1C(=S)N1CCOCC1)c1cccc([N+](=O)[O-])c1 the Potency was “inactive”. With COCCCn1c(SCC(=O)Nc2oc(C)c3c(C)n[nH]c(=O)c23)nc2sc3c(c2c1=O)CCC3 the Potency was “inactive”. For CC1CCN(C(=O)COC(=O)c2cc(S(=O)(=O)N3CCOCC3)ccc2Cl)CC1, the Potency was “inactive”. In the case of CCN(C(=O)Cn1cc(S(=O)(=O)N2CCN(c3ccccc3F)CC2)c2ccccc2c1=O)c1ccc(C)c(C)c1, the Potency is reported as 10.3 µM (active). With C=CCn1c(N)cc(=O)nc1SCC(=O)Nc1cccc2ccccc12 the Potency was “inactive”. With CCOC(=O)c1cc2occc2n1CC(=O)NC1CCC(C)CC1 (stereo not drawn) the Potency was “inactive”. For O=C(NCc1ccccc1)c1ccc(S(=O)(=O)Nc2cccc(C(F)(F)F)c2)cc1, the Potency was “inactive”. With CCN(CC)C(=O)c1nc[nH]c1C(=O)N(C)Cc1ccccc1 the Potency was “inactive”. With O=C(CCc1c[nH]c2ccccc12)NCCOc1ccccc1 the Potency was “inactive”. In the case of Cc1cc(C(=O)Nc2nnc(C3CC3)s2)c(C)s1, the Potency is reported as “inactive”. In the case of O=C(NNC(=O)C1C2CCC(C2)C1C(=O)O)c1ccc(Cl)cc1 (stereo not drawn), the Potency is reported as “inactive”. For Cc1ccc(OCCSc2nc(-c3cccs3)nc3cc(=O)[nH]n23)cc1Cl, the Potency was 29.1 µM (active). With COc1ccc(/C(N)=N/OC(=O)Oc2ccccc2)cc1 the Potency was “inactive”. In the case of CC1(C)S[C@@H]2[C@H](NC(=O)COc3ccccc3)C(=O)N2C1C(=O)OCc1ccccc1 (stereo partly drawn), the Potency is reported as “inactive”. For O=C(O)C1CCN(c2ncnc3ccc(-c4ccccc4C(F)(F)F)cc23)CC1, the Potency was “inactive”. In the case of COc1ccc(C(=O)CSc2c(C(C)C)cnc3c2c(=O)n(C)c(=O)n3C)cc1, the Potency is reported as 13 µM (active). With CCN(CC)S(=O)(=O)c1ccc2c3c(cccc13)C(=O)S2 the Potency was “inactive”. With COc1ccc(C(=O)OCC(=O)N2CC(=O)Nc3ccccc32)cc1Br the Potency was “inactive”. For O=C(O)C1CCCCC1C(=O)N1CCN(S(=O)(=O)c2ccc(F)cc2)CC1 (stereo not drawn), the Potency was “inactive”. With COc1ccccc1OCC(=O)Nc1nnc2n1CCS2 the Potency was “inactive”. With CC(C)c1ccc(C(=O)OC2CCOC2=O)cc1 (stereo not drawn) the Potency was “inactive”. In the case of COc1cccc(NC(=O)CN(C)S(=O)(=O)c2ccc(C)cc2)c1, the Potency is reported as “inactive”. With CC(C)Oc1ccc(CN2CCC2(C)C(=O)NCc2ccc(C(F)(F)F)cc2)cc1 (stereo not drawn) the Potency was 14.6 µM (active). For CC(C)(C)OC(=O)C1=C(CO)CS[C@@H]2[C@H](NC(=O)Cc3ccccc3)C(=O)N12, the Potency was “inactive”. With COC(=O)c1ccc(CSc2nncn2N)cc1 the Potency was “inactive”. For COc1ccc(OCC(=O)NCCS(=O)(=O)N2CCN(c3ccc(F)cc3)CC2)cc1, the Potency was “inactive”. In the case of O=C(O)c1ccc2c(c1)C(=O)N(NC(=O)c1ccc(O)cc1)C2=O, the Potency is reported as “inactive”. For Cc1ccc(S(=O)(=O)/N=C(\N)c2ccc(F)cc2)cc1, the Potency was “inactive”. In the case of O=c1nc(N/N=C/c2ccco2)cn[nH]1, the Potency is reported as “inactive”. With O=C(Cc1cc(=O)[nH][nH]1)N/N=C/c1ccccc1[N+](=O)[O-] the Potency was “inactive”. For Cc1cnc(CN(C)C(=O)C2CCC(=O)N(CCc3cccc(F)c3)C2)[nH]1 (stereo not drawn), the Potency was “inactive”. With Cn1c(NC(=O)c2ccc3c(c2)OCO3)cc(=O)n(C)c1=O the Potency was “inactive”. With C=CCNC(=O)c1ccccc1SCc1c(C)noc1C the Potency was “inactive”. With COc1ccc(NC(=O)CCC(=O)Nc2nnc(C3CCCCC3)s2)cc1 the Potency was “inactive”. In the case of COc1ccc(/C=C2/S/C(=N/N=C3\CC4CCC3(C)C4(C)C)NC2=O)cc1 (stereo not drawn), the Potency is reported as “inactive”. In the case of Cc1ccc(S(=O)(=O)N(C)c2ccc(OCC(=O)NC3=NCCS3)cc2)cc1, the Potency is reported as “inactive”. With O=[N+]([O-])/C=C1\CCCCCN1 the Potency was “inactive”. With Cc1cc(C(F)(F)F)nn1-c1nc(-c2ccco2)cc(C(F)(F)F)n1 the Potency was “inactive”. In the case of CCN(CC)CCCC(C)Nc1ccnc2cc(Cl)ccc12 (stereo not drawn), the Potency is reported as 0.794 µM (active). In the case of CCOc1cc2[nH]c(=O)n(CCC(=O)NCc3ccc(OC)cc3)c(=O)c2cc1OCC, the Potency is reported as “inactive”. In the case of COc1ccc(CN2CCC3(CCC(CNC(=O)c4ccco4)O3)CC2)cc1OC (stereo not drawn), the Potency is reported as “inactive”. In the case of CNC(=S)NNC(=O)c1cccn(Cc2ccccc2)c1=O, the Potency is reported as “inactive”. For Cc1cccc(NC(=O)COc2ccccc2C)n1, the Potency was “inactive”. In the case of Cc1cccc(NC(=S)NCc2ccc3[nH]c4c(c3c2)CCCC4)c1, the Potency is reported as 18.4 µM (active). With c1ccc(CSCCc2ccncc2)cc1 the Potency was “inactive”. With COc1cccc(C(=O)Nc2cccnc2)c1OC the Potency was “inactive”. For CN1CCN(Cc2c(C(=O)N3CCc4ccccc4C3)nc3ccc(Cl)cn23)CC1, the Potency was “inactive”. With O=C(NCCS(=O)(=O)NCc1ccc(Cl)cc1)c1ccccc1 the Potency was “inactive”. In the case of CCOC(=O)c1c(C)oc(C)c(C(=O)OCC)c1=O, the Potency is reported as “inactive”. For Cc1ccc(C(=O)NCC(=O)O)s1, the Potency was “inactive”. With CSc1n[nH]c(=S)n1N the Potency was “inactive”. In the case of Cc1ccc(S(=O)(=O)N2CCN(c3ncnc4ccccc34)CC2)cc1, the Potency is reported as 820 nM (active) and 1.26 µM (active). In the case of CC1(C(=O)NCc2ccccc2)CSCC(=O)N1CCCn1ccnc1 (stereo not drawn), the Potency is reported as “inactive”. For CCOc1ccc(N(CC(=O)NCc2ccc(OC)cc2)S(=O)(=O)c2c(C)noc2C)cc1, the Potency was “inactive”. With COc1ccnc(Oc2ccccc2)c1-c1ncn[nH]1 the Potency was “inactive”. In the case of NNC(=O)CSc1nnc(-c2ccccc2)n1-c1ccccc1, the Potency is reported as “inactive”. With Cc1nnc(SCC(N)=O)n1CC1CCCO1 (stereo not drawn) the Potency was “inactive”. For NNC(=O)c1ccc(COCC(F)(F)C(F)F)cc1, the Potency was “inactive”.
Potency means the concentration at half of the fitted maximal effect.
